FBW7 activator = FBW7 E3 ligase activators, primary screen, biochemical, AlphaScreen, human. F-box/WD repeat-containing protein 7 (Homo sapiens), Q969H0. AlphaScreen FBW7–phospho-cyclin E peptide binding, activator screen. normalized activity (activation), % at 26.1 µM. 650,000 compounds, 0.13% hits. AID 1259310, 2017; in the data active means normalized activity above about 1.9%;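 further: purified mutant Fbw7 with reduced substrate affinity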
GPR151 activ = activators of human GPR151, primary screen, cell-based, PathHunter beta-arrestin, luminescence; PathHunter beta-arrestin GPR151 cells; activation, % at 11.2 µM; G-protein coupled receptor 151 (Homo sapiens), Q8TDV0; 650,000 compounds, 1% hits; AID 1508602, 2020; in the data active means activation above about 4.9%;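 further: 0% = median of compound wells and 100% = cells with positive control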
MITF primary = MITF inhibitors, primary screen, biochemical, AlphaScreen, human | AlphaScreen MITF homodimerization, bead proximity signal | AID 1259374, 2018 | inhibition, % at 2.6 µM | 650,000 compounds, 0.91% hits | Microphthalmia-associated transcription factor (Homo sapiens), O75030; in the data active means inhibition above about 50%;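 further: 0% = vehicle wells with protein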
Target sequence (O75030 whole entry, looked up): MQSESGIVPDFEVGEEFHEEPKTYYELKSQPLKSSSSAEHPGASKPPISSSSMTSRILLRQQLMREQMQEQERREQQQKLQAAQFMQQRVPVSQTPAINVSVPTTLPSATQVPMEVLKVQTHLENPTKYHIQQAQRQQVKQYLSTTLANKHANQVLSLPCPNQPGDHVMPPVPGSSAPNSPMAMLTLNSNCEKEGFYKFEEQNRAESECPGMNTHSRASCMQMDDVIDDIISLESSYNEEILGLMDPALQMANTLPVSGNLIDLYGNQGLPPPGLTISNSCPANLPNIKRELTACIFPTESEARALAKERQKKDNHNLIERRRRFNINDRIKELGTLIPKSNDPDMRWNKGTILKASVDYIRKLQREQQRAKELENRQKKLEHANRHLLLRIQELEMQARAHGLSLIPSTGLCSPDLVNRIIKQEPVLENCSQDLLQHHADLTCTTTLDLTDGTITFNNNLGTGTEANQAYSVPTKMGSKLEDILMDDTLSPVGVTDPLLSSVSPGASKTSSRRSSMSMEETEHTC
TEAD-YAP block = TEAD-YAP interaction inhibition, primary screen, TEAD-YAP interaction inhibitor project, luminescence, HEK-TIYL cells; TEAD-Gal4/YAP UAS-luciferase luminescence; inhibition, % at 9.12 µM; 640,000 compounds, 1.4% hits; AID 1259422, 2018; in the data active means inhibition above about 32%;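 further: 0% = median of test compound wells and 100% = reference inhibitor wells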
GPR151 confirm = GPR151 activators, triplicate retest, confirmation, cell-based, PathHunter beta-arrestin, luminescence. AID 1508609, 2020. 6,700 tested, under 10 active. activation, % at 11.2 µM. GPR151 PathHunter beta-arrestin cells, 90 min; % of EA-reagent control over plate median. shares compounds with GPR151 activ;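 active means mean percent activation across replicates above the confirmation screen cutoff of 4.91%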
GPR119 counter = GPR119 activators in beta-arrestin cells, counter-screen for GPR151 activator project, cell-based, PathHunter beta-arrestin, luminescence, triplicate | shares compounds with GPR151 activ | 90 min; 0 = compound-well median, 100 = enzyme-acceptor control | activation, % at 11.2 µM | 6,700 compounds, 0.3% hits;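 active means mean percent activation in the counterscreen above 29.09%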;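 further: counterscreen on off-target GPR119 to flag nonselective hits from the GPR151 activator screen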
Active calls of the source: *; · = no result given; ! = not confirmed by another sample. Only some compounds are listed: those with a hit (about 3.5% of all), similar ones and a draw of the others.

SMILES | FBW7 activator | GPR151 activ | MITF primary | TEAD-YAP block | GPR151 confirm | GPR119 counter
O=C(Cc1ccc(F)cc1)Nc1ccc(Nc2cc(-n3ccnc3)ncn2)cc1 | 0.2 | -2.0 | 9.7 | 13.1 | · | ·
CSc1ccc(NC(=O)C2CC23CCN(C(=O)C2=CC(=O)CC(C)(C)O2)CC3)cc1 (stereo unspecified) | -0.1 | -0.9 | 3.0 | 1.1 | · | ·
O=C(CCCc1ccccc1)NCCOc1ccccc1 | 0.3 | 5.2* | 6.1 | -7.1 | -0.5 | -1.3
Cc1ccc(/C=N/n2c(C)n[nH]c2=S)o1 | -0.1 | 6.4* | -4.8 | 3.6 | 0.6 | -2.3
CS(=O)(=O)N(CC(=O)Nc1cccc(Cl)c1Cl)c1cccc(F)c1 | -0.1 | 5.3* | -1.3 | -13.2 | 0.2 | 1.8
Cc1ccc(-n2nc(C(=O)NCCN3CCOCC3)c3c4ccccc4n(C)c3c2=O)cc1 | 0.2 | -0.6 | -4.1 | -7.5 | · | ·
COC(=O)c1ccc(Nc2nc(-c3ccc(Cl)cc3Cl)nc3ccccc23)cc1 | 0.0 | -0.3 | -0.7 | 3.4 | · | ·
Clc1ccccc1N1CCN(Cc2ccc(Br)o2)CC1 | 0.7 | 0.3 | 39.7 | 3.4 | · | ·
COc1ccc(S(=O)(=O)n2nc(C)cc2C)cc1 | 0.7 | 5.0* | -0.5 | 0.3 | 0.0 | -2.7
COc1ccc(-c2noc(-c3nnn(-c4cccc(Cl)c4C)c3N)n2)cc1 | 0.0 | -0.9 | 7.9 | -1.7 | · | ·
COc1ccc(CN2CCCCC2)c(OC)c1OC | 0.2 | -1.6 | 20.9 | -4.3 | · | ·
CCc1cc(C(=O)N2CCN(c3cccc(OC)c3)CC2)cs1 | 0.5 | 1.9 | 11.2 | -6.0 | · | ·
COc1ccc(C(=O)NNC(=O)C(=O)N2CCCC2)cc1OC | -0.2 | 5.6* | 6.8 | -6.3 | 0.9 | 18.0
CCOc1cc(CN2CCN(Cc3ccco3)CC2)ccc1OC | -0.2 | 1.3 | 45.1 | -12.4 | · | ·
Cc1cc(NC(=O)/C(=C/c2ccc3c(c2)OCO3)NC(=O)c2ccccc2Br)ccc1Br | 0.0 | -1.2 | -14.7 | 6.3 | · | ·
Cc1nn(C(=O)COc2ccc(Cl)cc2)c(C)c1Sc1ccc(Cl)cc1 | -0.1 | 1.4 | 8.6 | -4.0 | · | ·
COc1cc(OC)cc(C(=O)NNC(=S)NCc2ccco2)c1 | 0.1 | 7.2* | 6.1 | -1.7 | -0.9 | -13.0
Cc1ccc(S(=O)(=O)N2c3ccccc3CC2C)cc1 (stereo unspecified) | 0.1 | -0.7 | -10.5 | 3.9 | · | ·
CCC(CO)NCc1ccc(OCC(=O)NC(C)c2ccccc2)c(OC)c1 (stereo unspecified) | -0.3 | 6.0* | -0.1 | 3.6 | 1.3 | 0.8
COc1cc2nc(Cl)nc(NCc3cccc(C(F)(F)F)c3)c2cc1OC | 0.0 | -0.7 | -8.4 | 4.9 | · | ·
Cc1c(-c2ccccc2)[n+](=O)c(-c2ccccc2)c(C)n1[O-] | 0.0 | 1.7 | -3.4 | -4.4 | · | ·
CC(=O)N1CC(C)Sc2cc(S(=O)(=O)NCc3ccc4c(c3)OCO4)ccc21 (stereo unspecified) | 0.2 | 5.1* | 4.8 | 1.4 | 0.8 | -4.4
CC(C)C(NC(=O)c1ccccc1F)C(=O)OCC(=O)c1ccc(F)cc1 (stereo unspecified) | -0.1 | 9.3* | 2.5 | -8.9 | -0.5 | 0.0
CO[C@H]1C=CO[C@@]2(C)Oc3c(C)c(O)c4c(O)c(c(C=NN5CCN(C)CC5)c(O)c4c3C2=O)NC(=O)C(C)=CC=C[C@H](C)[C@H](O)[C@@H](C)[C@@H](O)[C@@H](C)[C@H](OC(C)=O)[C@@H]1C | -0.2 | 6.0*! | -4.2 | · | 0.0 | -6.3
O=C(CSc1nc2ccccc2[nH]1)Nc1cc(Cl)ccc1Cl | -0.1 | 11.0* | 13.3 | 1.7 | -0.3 | -6.9
SMILES | FBW7 activator | GPR151 activ | MITF primary | TEAD-YAP block | GPR151 confirm | GPR119 counter
Cc1cc(C)nc(SCC(=O)NNC(=O)c2ccccc2Br)n1 | 0.0 | 6.0* | 19.7 | 11.5 | 0.5 | 0.4
Cc1cc(C(=O)O/N=C(\N)c2ccc(I)cc2)ccc1[N+](=O)[O-] | 0.0 | 0.4 | 12.2 | -1.5 | · | ·
CC1=C(C(=O)N2CCCC2)C2(CCCCCC2)OC1=O | 0.1 | -0.7 | -10.3 | -5.9 | · | ·
CC(C)(C)c1ccc(C(=O)On2c(-c3ccccc3F)nc3ccccc3c2=O)cc1 | -0.2 | 5.9* | 3.3 | -0.3 | 1.2 | 13.6
COc1c(/C=N/NC(=O)c2ccccc2O)sc2ccccc12 | -0.2 | 1.0 | -11.7 | -11.2 | · | ·
CCCc1cc(C(=O)Nc2ccc(OC)cc2OC)no1 | -0.1 | 17.1* | -1.4 | -17.6 | 0.0 | -4.2
CC(=O)Nc1cccc(NC(=O)CCc2ccccc2)c1 | 0.0 | 0.1 | 2.0 | -19.3 | · | ·
CC(C)n1cnc2c(NC3CCN(Cc4ccccc4)CC3)nc(Nc3ccccn3)nc21 | 0.0 | -0.5 | 13.4 | 30.3 | · | ·
CNCc1ccc(-c2ccc(Cl)cc2)o1 | 0.0 | 5.0* | 14.1 | -8.6 | 0.1 | -4.2
O=C(Cn1cnc2ccccc2c1=O)NCCC(=O)N1CCN(Cc2ccc3c(c2)OCO3)CC1 | 0.0 | 5.4* | -30.5 | 6.2 | -0.3 | 15.7
CCOC(=O)c1cnc2ccc(OC)cc2c1Nc1ccccc1C(=O)O | -0.1 | 5.6* | -8.7 | -1.4 | -0.4 | -3.7
COc1cc(NC(=O)C2COc3ccccc3C2)ccc1-c1cn[nH]c1 (stereo unspecified) | 0.2 | 2.3 | -0.7 | 1.9 | · | ·
COc1cc(C(Nc2cccc(C)n2)c2ccc3ccc(C)nc3c2O)ccc1O (stereo unspecified) | -0.1 | 5.2* | -6.4 | -0.5 | 0.4 | 16.0
COc1ccccc1CNC(=O)Nc1cc(C)ccc1OC | -0.2 | -1.4 | -10.4 | -0.9 | · | ·
Cc1cc(Br)ccc1NC(=O)NCc1noc2ccccc12 | -0.1 | 6.1* | -0.1 | -3.7 | -1.0 | 5.6
COC(=O)C1=C(C)NC(=O)N(C(C)=O)C1c1ccc2c(c1)OCO2 (stereo unspecified) | 0.2 | -0.9 | 13.7 | -3.2 | · | ·
CN(C)S(=O)(=O)c1ccc(NC(=O)/C=C/c2ccco2)cc1 | 0.2 | 8.3* | 7.4 | -22.9 | 0.9 | 3.8
CC[n+]1c(/C=C2\Sc3ccc(-c4ccccc4)cc3N2CCO)ccc2ccccc21 | -1.4 | 22.4* | 10.8 | 90.7* | -0.5 | 0.8
COc1c(C(=O)Nc2ccc(Cl)cn2)ccc2ccccc12 | 0.2 | 5.5* | 10.9 | -38.5 | -0.7 | -2.9
Cn1c(NN)nc2sc3c(c2c1=O)CCCC3 | -0.4 | 0.3 | -2.0 | -0.3 | · | ·
CC(C)Cn1c(CN2CCN(c3ccc(F)cc3)CC2)nc2c1c(=O)n(C)c(=O)n2C | 0.0 | 10.1* | 11.5 | 2.0 | 0.9 | 6.5
COc1ccc(Nc2cc(C)nc3nncn23)cc1 | 0.0 | -1.5 | -1.4 | -5.1 | · | ·
CCN(CC)C(=O)CN(c1cc(C)cc(C)c1)S(=O)(=O)c1ccccc1 | -0.1 | 0.2 | 4.0 | 4.3 | · | ·

Screens (PubChem)
